Shown are actives, neighbours in structure and some others; about 1.3% of the full set was active somewhere.
NR2F2 inh – NR2F2 (human) inhibition, primary screen; AID 686940; P24468; inhibition, % at 8.6 µM; 370,000 tested, 0.7% active; HEK293T NGFI-A luciferase reporter, luminescence;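 active = inhibition above a per-plate cutoff, mean inhibition of test wells between control levels plus 3 SD, cut at about 38% in these data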;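 note: cells cotransfected with COUP-TFII expression vector driving the NGFI-A reporter; 0% = median of COUP-TF2 test wells and 100% = reporter-only cells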
NR5A2 inv ag – suppresses constitutive activity of human LRH-1; O00482; inhibition, % at 3.6 µM; 360,000 tested, 0.13% active; HEK293T StAR-luciferase reporter, LRH-1 transfected, 24 h;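 active = inhibition above the mean inhibition of all tested compounds plus 3 SD, cut at about 73% in these data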;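 note: 0% = DMSO wells and 100% = reporter-only cells lacking LRH-1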
Gli-Sufu block – blocks Gli-Sufu signaling in a luciferase reporter; Sufu-KO-LIGHT fibroblasts, Gli luciferase reporter luminescence; AID 588413; inhibition, % at 5 µM; 340,000 tested, 0.74% active;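 active = inhibition above about 55%, limit read from the data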;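 note: 0% = DMSO-treated cells and 100% = wells with medium but no cells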
NCOA3 inh – inhibitors of human steroid receptor coactivator 3 (SRC3); Q9Y6Q9; HEK293 GAL4-SRC3 luciferase reporter, luminescence; inhibition, % at 3.6 µM; 360,000 tested, 0.17% active; AID 588352;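 active = inhibition above a per-campaign cutoff, the mean of all compounds plus 3 SD, cut at about 60% in these data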;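 note: 0% = DMSO-treated cells and 100% = gossypol-treated cells at 36 µM; higher means less SRC3-driven luciferase light from the GAL4 reporter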
SRC2 inh – inhibits human steroid receptor coactivator 2; Q15596; HEK293 GAL4-SRC2 luciferase reporter, luminescence; inhibition, % at 9 µM; 370,000 tested, 0.17% active; AID 651957;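 active = inhibition above the mean inhibition of all tested compounds plus 3 SD, set per campaign, cut at about 52% in these data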;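 note: 0% = DMSO treated cells and 100% = cells given Gossypol at 36 µM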
NCOA1 inh – inhibitors of human steroid receptor coactivator 1 (SRC1); 360,000 tested, 0.12% active; AID 588354; Q15788; inhibition, % at 3.6 µM; HEK293 GAL4-SRC1 luciferase reporter, luminescence;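 active = inhibition above the campaign mean plus 3 SD, with each screening campaign given its own cutoff, cut at about 60% in these data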;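 note: 0% = DMSO treated cells and 100% = gossypol at 36 µM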
Gli antag conf – confirmation of Gli-SUFU pathway antagonists; inhibition, % at 5 µM; shares compounds with Gli-Sufu block; 2,500 tested, 40% active; Sufu-KO-LIGHT cells, Gli luciferase reporter, luminescence;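 active = mean inhibition at 5 µM reaching about 45%, limit read from the data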;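 note: plate controls were DMSO-treated cells for no effect and wells lacking cells for full effect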
Gli cytotox – cytotoxicity counter-screen for Gli-SUFU antagonists. shares compounds with Gli-Sufu block. Sufu-KO-LIGHT cells cytotoxicity, ATP luminescence. cytotoxicity, % at 5 µM. 2,500 tested, 32% active;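 active = mean cytotoxicity at 5 µM above about 25%, limit read from the data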;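 note: cells exposed to compound overnight for roughly 16 to 18 hours; plate controls were DMSO wells with cells for no effect and medium without cells for full effect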
Wnt3a cs – inhibits Wnt3a reporter, counter-screen for Gli-SUFU antagonists; shares compounds with Gli-Sufu block; Wnt-LIGHT cells, Wnt3a-driven luciferase reporter, luminescence; inhibition, % at 6.25 µM; 2,500 tested, 20% active; AID 651995;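 active = mean inhibition above about 25%, limit read from the data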
Numbers without * were called inactive; . = not tested or not shown.

SMILES	NR2F2 inh	NR5A2 inv ag	Gli-Sufu block	NCOA3 inh	SRC2 inh	NCOA1 inh	Gli antag conf	Gli cytotox	Wnt3a cs
Cc1cc(NC(=O)CSc2cc(Cl)ccc2Cl)n(-c2ccccc2)n1	7	13	52	19	-4	-49	22	7	-5
O=C(NCc1ccccc1Cl)C1CCCN(c2nc3ccccc3o2)C1 (stereo unspecified)	2	.	.	.	3	.	.	.	.
O=C(CCCCCN1C(=O)C2C3C=CC(C3)C2C1=O)Nc1ccc2ncccc2c1 (stereo unspecified)	3	.	.	.	-2	.	.	.	.
COc1ccc(N(C(=O)c2snc(C(N)=O)c2N)C(C(=O)NC2CCCC2)c2cccs2)cc1OC (stereo unspecified)	-12	-1	-1	4	-18	-9	.	.	.
Brc1ccc(C2=Nn3c(Cn4nnc5ccccc54)nnc3SC2)cc1	-2	-4	55	2	6	12	32	4	-36
COc1ccc(CC(=O)NNC(=O)CCC(=O)Nc2cc(C)ccc2C)cc1	6	5	82*	13	8	1	11	15	-1
CCCC(=O)NC1CCc2cc(OC)c(OC)c(OC)c2-c2ccc(OC)c(=O)cc21 (stereo unspecified)	-66	20	56*	22	6	-17	58*	64*	-2
Cc1ccc(CN2CCNC(=O)C2CC(=O)N(C)CCc2ccccc2)cc1 (stereo unspecified)	8	-3	22	-3	23	-25	.	.	.
CNC(=O)CSc1nc2nn(-c3ccccc3)c(=O)c-2c2n1CCCCC2	.	32	56*	28	.	23	23	6	-28
COc1ccc(O)c(/C=N/Nc2nc3ccccc3[nH]2)c1	-27	-11	6	13	-34	-14	.	.	.
C/C(=C/c1nc(N)n(Cc2ccccc2)c1Cc1ccccc1)Cn1[nH]c(=O)n(-c2ccccc2)c1=O	5	.	.	.	27	.	.	.	.
COc1ccc(CCNC(=O)c2cc3c(=O)n4ccccc4nc3n(CCN3CCOCC3)c2=N)cc1	10	28	66*	6	7	22	21	5	-46
CC1CCN(S(=O)(=O)c2ccc3c(c2)C(=NO)c2cc(S(=O)(=O)N4CCC(C)CC4)ccc2-3)CC1	16	-6	-5	-7	-6	-30	.	.	.
C[C@H](O)[C@@H]1CN2CCc3ccc(N4CCOCC4)cc3[C@@H]2C[C@@H]1N(C)CC1CCCCC1	-13	.	.	.	18	.	.	.	.
CC(=O)Nc1cc(-c2nn(CC(=O)N3CCCCC3)c(=O)c3ccccc23)ccc1N1CCOCC1	1	-2	51	10	8	2	16	9	-25
Cc1cc(C)c(NS(=O)(=O)c2cccc3cccnc23)c(C)c1	7	-4	6	10	-12	-12	.	.	.
Cc1cc(/C=c2\sc3nc4ccccc4n3c2=O)c(C)n1-c1ccc(C(=O)O)cc1	5	0	-18	8	12	18	.	.	.
O=C(O)Cn1cnc2c(OCc3ccccc3)ncnc21	-9	0	18	-36	18	3	.	.	.
CC(=NNC(=O)c1ccncc1)c1cccc(Br)c1	-3	6	1	-14	-21	5	.	.	.
CN(CCO)c1cccc2c1S(=O)(=O)N(Cc1cn(Cc3ccccc3C(F)(F)F)nn1)Cc1ccccc1O2	19	.	.	.	8	.	.	.	.
COc1cccc(C(=O)Nc2cccc(-c3nnc(-c4ccco4)o3)c2)c1	12	-16	-24	1	-34	-5	.	.	.
COc1cccc(CN(C)CC2CCCN(CCc3ccccc3C)C2)c1 (stereo unspecified)	-4	-1	61*	12	-8	1	18	3	-17
COc1ccc(C(=O)N2CCN(c3cccc(Cl)c3)CC2)c(OC)c1	-8	-4	12	6	-3	5	.	.	.
C/C(=N/NC(=O)c1ccccn1)c1ccncc1	-10	-133	3	-92	-43	-61	.	.	.
c1ccc(-c2nnc(N3CCN(c4ccccn4)CC3)c3ccccc23)cc1	-2	-11	61*	2	-12	3	34	1	-12
SMILES	NR2F2 inh	NR5A2 inv ag	Gli-Sufu block	NCOA3 inh	SRC2 inh	NCOA1 inh	Gli antag conf	Gli cytotox	Wnt3a cs
CCCCCC(=O)NC1CCCCN(Cc2cccc(Cl)c2)C1=O (stereo unspecified)	-12	.	.	.	-10	.	.	.	.
COC1=C[C@H](C(=O)NCCOC(C)=O)[C@H](C)[C@@H](c2ccccc2)CC1=O	-16	.	.	.	5	.	.	.	.
CCCCCCCC[n+]1c(C)n(-c2ccccc2)c2ccc(NC(C)=O)cc21	14	26	76*	22	-11	28	78*	31*	9
COc1ccc(CCNC(=O)[C@H](C)N2C(=O)N3CCc4c([nH]c5ccccc45)[C@@]3(C)C2=O)cc1OC	24	19	-2	22	8	7	.	.	.
COc1ccc2cc3cc(C(=O)N4CCN(C5CCCCC5)CC4)oc3nc2c1	.	-19	53	8	.	-7	26	36*	-23
CCNC(=O)N(C)[C@H]1C[C@H]2c3[nH]c4cccc(-c5ccc6c(c5)OCO6)c4c3CCN2C[C@H]1[C@H](C)O	1	.	.	.	0	.	.	.	.
Cc1ccc(-n2c(SCC(=O)Nc3ccccc3-c3ccccc3)nnc2-c2ccco2)cc1	-14	.	.	.	-35	.	.	.	.
NC(=O)CC(NC(=O)c1ccc(Br)cc1)c1ccc(N2CCCCCC2)c([N+](=O)[O-])c1 (stereo unspecified)	15	22	61*	20	38	-1	32	23	-109
O=C(OC12CCCN(C1)/C(=C/c1cccc(Cl)c1)C2)c1ccco1 (stereo unspecified)	-1	.	.	.	4	.	.	.	.
CC1=CC(C)C2(COC(c3ccc[n+](C)c3)OC2)C(C)C1 (stereo unspecified)	0	-6	58*	14	6	12	53*	17	-4
CC(C)(C)OC(=O)N1CCC(c2cc(-c3cccs3)n[nH]2)CC1	-4	-22	57*	-3	-10	-11	42	9	-66
Cc1ccccc1NS(=O)(=O)c1ccc(C(=O)NCCCN2CCOCC2)cc1	3	12	0	7	-12	-2	.	.	.
O=C(N/N=C/c1ccncc1)C12CC3CC(CC(C3)C1)C2	-7	0	58*	1	-9	-32	21	6	-18

Assay outcomes as filed in PubChem BioAssay.
